Compounds without any hit were thinned out: in the full panel of roughly 79,000, 15% have a hit. Unmarked numbers belong to inactive results. The source made the active and inactive calls. Rule as the data show it: active = growth inhibition above about 70%; inactive = the rest.
Experiments:
[1] = NCI Yeast Anticancer Drug Screen. Data for the rad50 strain (AID 155);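 also: 0% = growth of vehicle-only cultures of the same strain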; settings: S. cerevisiae rad50 strain growth inhibition, active compounds read high
Summary of the method: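 Relative growth inhibition (compound vs vehicle) was measured in yeast with a defined repair-gene alteration.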

[2] = NCI Yeast Anticancer Drug Screen. Data for the mec2-1 strain (AID 157); settings: S. cerevisiae mec2-1 strain, active compounds read high
Summary of the method: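 mec2-1 yeast strain, carrying an alteration in DNA damage repair or cell cycle control, was exposed to compounds; growth inhibition was measured relative to vehicle-treated controls.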

[3] = NCI Yeast Anticancer Drug Screen. Data for the sgs1 mgt1 strain (AID 161);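 also: 0% = growth of cultures given vehicle only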; settings: S. cerevisiae sgs1 mgt1 strain, active compounds read high
Summary of the method: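 Compounds are added to genetically altered yeast, and growth is compared with cultures given vehicle alone to give percent inhibition.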

[4] = NCI Yeast Anticancer Drug Screen. Data for the cln2 rad14 strain (AID 165);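 also: 0% = growth equal to vehicle treated cultures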; settings: S. cerevisiae cln2 rad14 strain, active compounds read high
Summary of the method: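 Yeast carrying cln2 and rad14 alterations (cell cycle control and DNA damage repair) were exposed to compounds. Growth inhibition was measured against vehicle-treated controls.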

[5] = NCI Yeast Anticancer Drug Screen. Data for the bub3 strain (AID 167); settings: S. cerevisiae bub3 mutant strain, active compounds read high
Summary of the method: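 Screening used yeast with an engineered genetic alteration affecting cell cycle control. Compound-exposed cultures were compared with vehicle cultures, and reduced growth was taken as inhibition.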

[6] = NCI Yeast Anticancer Drug Screen. Data for the mlh1 rad18 strain (AID 175); settings: S. cerevisiae mlh1 rad18 strain growth inhibition, active compounds read high
Summary of the method: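 Growth inhibition of the yeast strain was measured after compound exposure and expressed relative to vehicle-treated controls. The strain carries defined defects in DNA damage repair.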

[7] = at 5.0 µM (retest, dose inferred, filed as 0.5)
[8] = at 50.0 µM (retest, dose inferred, filed as 5.0)

Row | Compound | growth inhibition [1, 7] | growth inhibition [1, 8] | growth inhibition ([1]; at 50.0 µM) | growth inhibition [2, 7] | growth inhibition [2, 8] | growth inhibition ([2]; at 50.0 µM) | growth inhibition [3, 7] | growth inhibition [3, 8] | growth inhibition ([3]; at 50.0 µM) | growth inhibition [4, 7] | growth inhibition [4, 8] | growth inhibition ([4]; at 50.0 µM) | growth inhibition [5, 7] | growth inhibition [5, 8] | growth inhibition ([5]; at 50.0 µM) | growth inhibition [6, 7] | growth inhibition [6, 8] | growth inhibition ([6]; at 50.0 µM)
1 | CCCCN(CCC=C1c2ccccc2Oc2ccccc21)CCCC | 7% | 99% (active) | 99.7% (active) | 4% | 99% (active) | 99.7% (active) | 9% | 99% (active) | 99.7% (active) | 4% | 99% (active) | 99% (active) | 6% | 99% (active) | 11.7% | 5% | 99% (active) | 99.6% (active)
2 | O=[N+]([O-])c1cccc(S(=O)(=O)N/N=C/c2cc(I)cc([N+](=O)[O-])c2O)c1 | 5% | 6% | 25.1% | 5% | 2% | 13.1% | 10% | 11% | 34.5% | -1% | 2% | 7.85% | 2% | -1% | 4.7% | 6% | 8% | 45.9%
3 | NNc1cc([N+](=O)[O-])ccc1Cl | 5% | 93% (active) | 88.5% (active) | 6% | 68% | 91.2% (active) | -8% | 84% (active) | 90.8% (active) | 4% | 38% | 68% | 24% | 94% (active) | 95.1% (active) | -20% | 95% (active) | 98.5% (active)
4 | C[CH2][Sn]([CH2]C)([O]C(=O)c1c(F)cccc1F)[O][Sn]([CH2]C)([CH2]C)[O]C(=O)c1c(F)cccc1F | 40% | 89% (active) | 81.3% (active) | 34% | 95% (active) | 81.8% (active) | 36% | 95% (active) | 83.2% (active) | 28% | 84% (active) | 72.4% (active) | 45% | 72% (active) | 78.5% (active) | 44% | 93% (active) | 78.2% (active)
5 | COc1ccc2c(c1)[n+]([O-])c(-c1ccccc1)c(N)[n+]2[O-] | 47% | 98% (active) | 99.2% (active) | 40% | 99% (active) | 99.3% (active) | 73% (active) | 97% (active) | 99.2% (active) | 67% | 98% (active) | 98.8% (active) | 87% (active) | 99% (active) | 99.2% (active) | 82% (active) | 99% (active) | 99% (active)
6 | Nc1ccc(-c2nc3ccccc3s2)cc1Br | 33% | 74% (active) | 8% | 24% | 77% (active) | 18.8% | 31% | 97% (active) | 21.1% | 27% | 63% | 10.8% | 28% | 96% (active) | 52% | 34% | 88% (active) | 55.9%
7 | O=C(CNC(=O)C(CSCc1ccccc1)NC(=O)OCc1ccccc1)Oc1c(Cl)c(Cl)c(Cl)c(Cl)c1Cl (configuration not stated) | 10% | 34% | 46.9% | 8% | 30% | 61.9% | 2% | 30% | 68.8% | 3% | 20% | 25.6% | -4% | 13% | 15.9% | 9% | 51% | 66.4%
8 | CC(=O)Nc1ccc2c(c1)C(=O)c1cccc(F)c1-2 | 6% | 93% (active) | 90% (active) | -2% | 54% | 25.8% | -4% | 69% | 51.2% | -2% | 38% | 12% | 1% | 17% | 12.2% | 3% | 82% (active) | 45.9%
9 | CCOc1ccc2c(c1)[n+]([O-])c(-c1ccc(Cl)cc1)c(N)[n+]2[O-] | 24% | 99% (active) | 99.2% (active) | 23% | 99% (active) | 98.2% (active) | 50% | 100% (active) | 99.3% (active) | 34% | 98% (active) | 98.8% (active) | 63% | 99% (active) | 99.2% (active) | 68% | 99% (active) | 98.8% (active)
